Screens deposited in PubChem by National Center for Advancing Translational Sciences (NCATS).
Shiga toxin inh – blocks Shiga toxin action in Vero cells. Vero cells, Shiga toxin protein synthesis inhibition reporter. inhibition, % at 38.7 µM. 290,000 tested, 9.2% active. AID 2315; in the data active = inhibition mostly above about 28%, no sharp cut-off; inactive = mostly below about 43%; also: 0% is about no effect
Cycloheximide cs – counter-screen hit for Shiga toxin inhibitors, cycloheximide. cell reporter, cycloheximide protein synthesis inhibition counterscreen. max response, %. 300,000 tested, 12% active; in the data active = max response mostly above about 13%, no sharp cut-off; inactive = mostly below about 14%; also: read at 38.3 µM for the half of the compounds with a filed dose; 0% is about no effect
LmPK inhibitor – inhibitors of Leishmania mexicana pyruvate kinase; purified LmPK, Kinase-Glo ATP luminescence, 1 h; Potency, µM (titrated, usually from 57.5 µM), inactives show at the top dose activity change, negative = inhibition, actives largely listed as inhibitors; 290,000 tested, 0.37% active; also: potency is read from the fitted curve at half-maximal effect; % is scaled to controls: 0 for no effect and ±100 for the full control effect
Target sequence (Q27686 whole entry, looked up): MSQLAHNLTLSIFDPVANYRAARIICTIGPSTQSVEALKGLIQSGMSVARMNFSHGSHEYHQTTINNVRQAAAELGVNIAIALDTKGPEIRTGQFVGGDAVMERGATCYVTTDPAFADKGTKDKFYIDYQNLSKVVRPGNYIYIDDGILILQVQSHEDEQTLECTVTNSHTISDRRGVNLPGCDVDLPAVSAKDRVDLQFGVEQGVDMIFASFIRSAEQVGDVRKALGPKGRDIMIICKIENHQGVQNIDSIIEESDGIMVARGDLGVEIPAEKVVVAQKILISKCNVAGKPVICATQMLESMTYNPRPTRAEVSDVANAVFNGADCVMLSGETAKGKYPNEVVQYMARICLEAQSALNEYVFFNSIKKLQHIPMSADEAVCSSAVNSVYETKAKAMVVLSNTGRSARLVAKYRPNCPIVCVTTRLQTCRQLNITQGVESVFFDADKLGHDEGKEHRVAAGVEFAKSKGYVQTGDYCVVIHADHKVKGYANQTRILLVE
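Purified LmPK (0.1 nM) with 0.5 mM PEP and 0.1 mM ADP in imidazole buffer pH 7.2 with MgCl2/KCl, 1 h at room temperature. ATP formed was read by luciferase luminescence and normalized to no-enzyme and uninhibited controls.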
Pf growth 96h – P. falciparum growth inhibition at 96 hours | P. falciparum luciferase reporter growth, 96 h | Potency, µM (doses to about 28.7 µM), for inactives: at the highest dose activity change, negative = inhibition, usual class: inhibitors | 320,000 tested, 6.9% active | AID 504834; also: potency is read from the fitted curve at half-maximal effect; % is scaled to controls: 0 for no effect and ±100 for the full control effect
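Two-generation exposure (96 h) targets delayed-death phenotype. Reporter parasites carrying integrated firefly luciferase, in red cells at 2% hematocrit and 0.05% parasitemia final, kept at 37 C, 5% CO2; luminescence loss indicates inhibition.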
Pf growth 48h – P. falciparum growth inhibition at 48 hours (one generation); 310,000 tested, 5.9% active; P. falciparum luciferase growth in erythrocytes, 48 h; Potency, µM (series often up to 28.7 µM), inactives show top-dose activity change, negative = inhibition, hits mostly inhibitors; also: potency is read from the fitted curve at half-maximal effect; % is scaled to controls: 0 for no effect and ±100 for the full control effect
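Luciferase-expressing P. falciparum in infected erythrocytes (2% hematocrit, 0.1% parasitemia final) in RPMI 1640/0.5% Albumax were exposed to compound for 48 hours at 37 C, 5% CO2; growth read as luminescence.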
Active calls of the source: *; i = inactive; ? = inconclusive; nt = not tested or not shown; [ ] = another dose, or the depositor's remark. In the library only some 22% were active in any assay of this set; here they are far more common. Unless noted, calls follow the shape of the dose curve; as a rule, active = well fitted inhibition curve with a large enough effect; inconclusive = small, poorly fitted or top-dose-only effect, or another doubt; inactive = no such curve, though single readings can be large or run the other way.

SMILES	Shiga toxin inh	Cycloheximide cs	LmPK inhibitor	Pf growth 96h	Pf growth 48h
O=C(OCc1ccc(Cl)cc1Cl)c1ccncc1	-16	6	-3%	5%	-10%
c1ccc(-c2nc3nonc3nc2-c2ccccc2)cc1	25	1	-4%	20%	12µM*
Cc1ccc(C(=O)OC(C)C(=O)NC2CCCCC2)cc1S(=O)(=O)N1CCCCC1 (configuration not stated)	nt	nt	nt	?	7.4µM*
COc1cc(C=C2C(=O)c3ccccc3C2=O)cc(OC)c1OC	34	9	3%	-13%	19%
Clc1ccccc1Cc1noc(CN2CCCCC2c2ccccn2)n1 (configuration not stated)	2	7	4%	?	?
O=C(Nc1cccnc1)c1cc(-c2ccccc2O)on1	77*	48*	-17%	-23%	20%
O=S1(=O)CCC(NC(=S)Nc2ccccc2)C1 (configuration not stated)	-6	-2	1%	3%	-2%
CCOC(=O)CSc1nc2cc3c(cc2cc1C)OCO3	4	-2	0%	?	11%
Cn1c(NC(=O)c2ccc(F)cc2)nc2ccccc21	40*	31*	-10%	-8%	22%
CCCCc1nc2c(c3c1C[C@H](C)OC3)CN(C(=O)NCc1ccco1)CC2	nt	nt	5%[11.5 µM]	nt	nt
CCOC(=O)c1cc(-c2ccccc2)sc1NC(=O)c1cc(OC)c(OC)c(OC)c1	8	-4	0%	?	20%
C=C(C)C(=O)Nc1cccc(C2=NOC3(C2)C[C@H](C(N)=O)N(C(=O)/C=C/C)C3)c1 (some centres not stated)	25	10	1%	82%	99%
O=C(Nc1ccccn1)c1ccc(COc2ccccc2Cl)o1	89*	30*	0%	69%	121%
Cc1ccc(C(=O)NCCSc2ccccc2)cc1S(=O)(=O)Nc1ccccc1	-5	-3	2%	115%	3%
Nc1cc(Cl)nc(N/N=C/c2ccc([N+](=O)[O-])cc2)n1	10	6	0%	4.7µM*	?
C/C(=C/c1oc2ccc(O)cc2c1[N+](=O)[O-])N(C)C	14	13	-14%	15µM*	nt
C=CCNC(=S)Nc1ccc(C)cc1[N+](=O)[O-]	26	15	-4%	?	20%
CCOC(=O)c1cc(C(=O)OCC)c(=O)[nH]c1N1CCCCC1	4	-2	-4%	?	?
Cc1cc(NC(=O)CSc2nc3c([nH]c4ccccc43)c(=O)n2-c2ccccc2F)no1	-4	-1	4%	13µM*	13µM*
Cc1cc2cc3c(cc2nc1SCC(=O)N1CCOCC1)OCO3	-6	-5	0%	15%	40%
COc1cccc2c1C(=O)c1c(O)c3c(c(O)c1C2=O)C[C@@](O)(C(=O)CO)C[C@@H]3OC1C[C@@H](N)[C@H](O)[C@H](C)O1 (some centres not stated)	18	1	nt	nt	nt
O=C(/C=C/c1ccco1)Nc1nc(-c2ccccc2)cs1	118*	86*	-3%	27%	127%
CCn1c(SCC(=O)Nc2ccccc2OC)nc(O)cc1=O	-9	0	-1%	-12%	22%
O=C(Nc1ccccc1)N1CCC(c2nc(-c3ccc(S(=O)(=O)N4CCOCC4)cc3)no2)CC1	-10	-1	2%	8.3µM*	?
O=C(N/N=C/c1ccc(F)cc1)c1sccc1OCc1ccc(F)cc1	51	13	1%	?	-28%
SMILES	Shiga toxin inh	Cycloheximide cs	LmPK inhibitor	Pf growth 96h	Pf growth 48h
O=C(OCc1c(-c2ccccc2)ncc2ccccc12)N1CCOCC1	nt	nt	nt	?	-8%
O=C(CSC1=NCCS1)N1CCN(c2ccccc2)CC1	38*	26*	-2%	110%	-3%
COc1ccc(C(=O)Nc2c(-c3cccs3)c(=O)c3ccccc3n2C)cc1	-5	-2	-1%	22%	3%
C=CCNCC(=O)Nc1sc2c(c1C(=O)Nc1ccc(OC)cc1OC)CCC2	9	-4	5%	32%	12µM*
CCN(C(=O)CSc1nc2cc(Cl)ccc2c(=O)n1Cc1ccco1)C1CCS(=O)(=O)C1 (configuration not stated)	2	1	-5%	-28%	?
Cc1ccc(S(=O)(=O)NNC(=O)c2ccc3ccccc3n2)cc1	8	-3	1%	?	-2%
CCOC(=O)CC1C(=O)NCCN1C(=O)c1cc2c(=O)n3cccc(C)c3nc2s1 (configuration not stated)	12	-10	-4%	?	nt
CC(C)(C)c1ccc(/C=C/C(=O)Nc2cccnc2)cc1	70*	29*	-2%	5%	13%[0.00184 µM]
Cc1cc(C(=O)Nc2ccc3c(c2)OCCO3)c(C)o1	68*	28*	?	nt	150%
COc1ccc(/C=C2\N=C(c3ccc(C)cc3)OC2=O)cc1	nt	1	1%	322%	29%
Cc1ccc(CNC(=O)CCC2CCCN(Cc3c(C)nn(C(C)C)c3C)C2)o1 (configuration not stated)	1	10	3%	8.3µM*	-3%
COc1ccccc1CNc1ncnc2cc(Cl)ccc12	4	-3	0%	2%	11%
Cc1cc(O)c(C2=Nc3ccccc3SC(c3ccc(Cl)cc3)C2)c(=O)o1 (configuration not stated)	34*	48*	2%	213%	218%
Cc1cc(Cl)c2oc(C(=O)N3CCCCC3CCN3CCCC3=O)c(C)c2c1 (configuration not stated)	-12	-1	-10%	?	10%
COc1ccc(C(=O)Nc2nc3ccccc3c(=O)[nH]2)cc1	82*	44*	-1%	nt	161%
Cc1cc(NS(=O)(=O)c2ccc(NC(=O)COc3c(C)cc(Br)cc3C)cc2)no1	-21	-4	-2%	9.3µM*	-7%
Clc1ccccc1-c1csc(Nc2cccnc2)n1	53*	26*	0%	-20%	?
Clc1ccc(N=c2ssnc2Cl)cc1	40*	11	0%	?	-6%
O=C(O)CCSc1nnc(CNc2ccc(Cl)cc2)n1Cc1ccccc1	-2	-3	1%	?	17%
COc1ccc(/C=C/c2ccccc2)cc1[C@H]1[C@H]2C=CC[C@@H](C)[C@@H]2C(=O)N1Cc1ccccc1	11	-2	0%	?	?
Cc1ccc(NCc2ccccc2O)cc1C	102*	33*	0%	34%	56%
Cc1ccccc1Nc1n[nH]c(C)c1[N+](=O)[O-]	16	17	0%	3.7µM*	45%
CC(=O)Nc1ccc(N/C=C/C(=O)c2ccccc2)cc1	53*	37*	-8%	2%	144%
CCOc1ccc(N(CC(=O)Nc2ccc(OC)cc2)C2=NC3CS(=O)(=O)CC3S2)cc1 (configuration not stated)	-5	-1	-1%	13µM*	6%
CCc1nnc(NS(=O)(=O)c2ccc(NC(=O)/C=C/c3ccccc3Cl)cc2)s1	17	-1	2%	17%	-4%
Cc1cccc(C)c1OCc1cc(C(=O)N2CCN(C3CCCC3)CC2)no1	64*	35*	9%	8%	20%
O=C(COc1ccccc1)NC(=S)Nc1cccc([N+](=O)[O-])c1	17	7	2%	1.7µM*	5%
